# Data published in paper PMC7862700, “An all-to-all approach to the identification of sequence-specific readers for epigenetic DNA modifications on cytosine”.
# How the values were obtained:
# Test in all cases: DAPPL (digital affinity profiling via proximity ligation, sequencing); 10 mM Tris-HCl pH 7.5, 50 mM NaCl, 1 mM DTT, 4% glycerol, room temperature, 30 min; GST-TFs on glutathione beads, 16-mer random dsDNA library, 0.1% formaldehyde crosslink after washing; high values mean tight binding
# FLI1 = target: T1, FLI1 (Homo sapiens, UniProt Q01543 1-452); conditions: protein: recombinant; tags: N-terminal GST; dsDNA, one strand shown
# T1 sequence: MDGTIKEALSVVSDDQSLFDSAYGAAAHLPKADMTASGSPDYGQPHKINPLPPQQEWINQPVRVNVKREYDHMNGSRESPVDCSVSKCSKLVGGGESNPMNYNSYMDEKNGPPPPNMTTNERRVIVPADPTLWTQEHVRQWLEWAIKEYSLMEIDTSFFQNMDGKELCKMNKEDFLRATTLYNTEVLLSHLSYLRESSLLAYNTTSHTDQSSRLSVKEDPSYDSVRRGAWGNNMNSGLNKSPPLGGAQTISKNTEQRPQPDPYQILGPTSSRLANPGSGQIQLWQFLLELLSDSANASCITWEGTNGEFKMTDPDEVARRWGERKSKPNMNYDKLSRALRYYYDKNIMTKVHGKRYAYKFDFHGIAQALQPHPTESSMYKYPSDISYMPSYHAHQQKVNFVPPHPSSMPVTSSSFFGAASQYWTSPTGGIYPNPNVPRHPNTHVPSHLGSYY
# Procedure, shortened: (§1)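 Binding signal is defined as a hexamer's read frequency for one factor over its frequency for the tag-only sample. To obtain reads, GST-fused human transcription factors were expressed in yeast, captured on glutathione beads, barcoded with DNA and pooled with that sample. Pools met 200 nmole of a 16-mer random double-stranded DNA library in Tris/NaCl/DTT/glycerol buffer for 30 min at room temperature before washing, 0.1% formaldehyde crosslinking, proximity ligation (BsaI/T4 ligase, 1 h, 37 °C), PCR and Illumina NextSeq500 sequencing.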
# ELK1 = target: T2, ELK1 (Homo sapiens, UniProt P19419 1-428); conditions: protein: recombinant; tags: N-terminal GST; dsDNA, one strand shown
# T2 sequence: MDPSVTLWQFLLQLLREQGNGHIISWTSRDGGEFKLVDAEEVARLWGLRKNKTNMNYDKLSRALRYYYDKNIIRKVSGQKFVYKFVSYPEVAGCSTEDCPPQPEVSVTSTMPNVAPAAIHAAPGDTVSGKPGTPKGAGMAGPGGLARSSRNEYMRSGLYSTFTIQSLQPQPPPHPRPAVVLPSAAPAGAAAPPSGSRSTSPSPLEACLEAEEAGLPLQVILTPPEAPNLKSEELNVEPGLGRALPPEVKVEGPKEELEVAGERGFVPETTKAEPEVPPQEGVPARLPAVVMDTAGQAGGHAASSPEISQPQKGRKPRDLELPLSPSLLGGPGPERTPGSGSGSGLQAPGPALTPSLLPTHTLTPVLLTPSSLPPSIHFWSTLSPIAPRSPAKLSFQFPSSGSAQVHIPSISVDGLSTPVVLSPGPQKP
# Procedure, shortened: as §1
# GABPA = target: T3, GABPA (Homo sapiens, UniProt Q06546 1-454); conditions: protein: recombinant; tags: N-terminal GST; dsDNA, one strand shown
# T3 sequence: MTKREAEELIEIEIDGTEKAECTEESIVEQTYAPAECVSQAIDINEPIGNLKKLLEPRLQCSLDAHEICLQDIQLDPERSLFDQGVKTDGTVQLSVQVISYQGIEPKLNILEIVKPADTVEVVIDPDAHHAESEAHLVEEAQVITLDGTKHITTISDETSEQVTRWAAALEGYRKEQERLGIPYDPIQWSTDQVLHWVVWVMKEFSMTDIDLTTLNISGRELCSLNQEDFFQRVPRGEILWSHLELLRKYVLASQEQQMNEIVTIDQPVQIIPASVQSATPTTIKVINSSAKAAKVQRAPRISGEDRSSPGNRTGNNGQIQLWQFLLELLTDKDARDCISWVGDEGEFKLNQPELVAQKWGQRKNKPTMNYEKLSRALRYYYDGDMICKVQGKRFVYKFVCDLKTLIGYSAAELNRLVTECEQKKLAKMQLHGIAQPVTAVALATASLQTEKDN
# Procedure, shortened: as §1
# ERG = target: T4, ERG (Homo sapiens, UniProt P11308 1-479); conditions: protein: recombinant; tags: N-terminal GST; dsDNA, one strand shown
# T4 sequence: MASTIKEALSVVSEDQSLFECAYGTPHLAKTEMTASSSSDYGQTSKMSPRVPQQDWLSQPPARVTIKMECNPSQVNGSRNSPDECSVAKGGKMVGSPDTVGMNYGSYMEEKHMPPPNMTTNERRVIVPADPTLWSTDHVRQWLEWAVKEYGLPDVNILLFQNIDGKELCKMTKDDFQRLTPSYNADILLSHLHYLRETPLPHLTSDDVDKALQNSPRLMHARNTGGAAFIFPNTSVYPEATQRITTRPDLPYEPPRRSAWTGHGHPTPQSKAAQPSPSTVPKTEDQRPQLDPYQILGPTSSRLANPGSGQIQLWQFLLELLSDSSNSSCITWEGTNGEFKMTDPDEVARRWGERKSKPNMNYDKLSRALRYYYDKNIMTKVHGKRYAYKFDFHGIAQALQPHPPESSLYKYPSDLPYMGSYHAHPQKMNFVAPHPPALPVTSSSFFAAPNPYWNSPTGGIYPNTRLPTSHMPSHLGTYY
# Procedure, shortened: as §1
# ELF1 = ELF1 (Homo sapiens, UniProt P32519 1-619); conditions: protein: recombinant; tags: N-terminal GST; dsDNA, one strand shown
# ELF1, sequence (P32519 whole entry): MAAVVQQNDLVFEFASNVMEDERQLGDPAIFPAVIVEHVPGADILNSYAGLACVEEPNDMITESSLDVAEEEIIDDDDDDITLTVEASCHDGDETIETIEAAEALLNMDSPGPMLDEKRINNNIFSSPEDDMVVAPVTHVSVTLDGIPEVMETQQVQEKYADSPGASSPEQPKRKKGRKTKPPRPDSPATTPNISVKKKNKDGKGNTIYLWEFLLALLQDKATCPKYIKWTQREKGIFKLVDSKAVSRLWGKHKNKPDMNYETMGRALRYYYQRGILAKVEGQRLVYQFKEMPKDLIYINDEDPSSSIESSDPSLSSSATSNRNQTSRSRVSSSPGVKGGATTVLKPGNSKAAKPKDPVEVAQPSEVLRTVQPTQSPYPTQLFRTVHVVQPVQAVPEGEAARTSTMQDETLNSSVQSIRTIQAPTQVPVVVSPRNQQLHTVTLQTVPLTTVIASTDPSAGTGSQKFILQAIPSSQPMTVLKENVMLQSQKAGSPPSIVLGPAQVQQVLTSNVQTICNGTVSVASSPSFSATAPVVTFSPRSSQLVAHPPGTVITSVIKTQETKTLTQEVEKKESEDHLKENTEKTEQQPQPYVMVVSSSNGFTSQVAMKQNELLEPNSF
# Procedure, shortened: as §1
# EHF = target: T5, EHF (Homo sapiens, UniProt Q9NZC4 1-300); conditions: protein: recombinant; tags: N-terminal GST; dsDNA, one strand shown
# T5 sequence: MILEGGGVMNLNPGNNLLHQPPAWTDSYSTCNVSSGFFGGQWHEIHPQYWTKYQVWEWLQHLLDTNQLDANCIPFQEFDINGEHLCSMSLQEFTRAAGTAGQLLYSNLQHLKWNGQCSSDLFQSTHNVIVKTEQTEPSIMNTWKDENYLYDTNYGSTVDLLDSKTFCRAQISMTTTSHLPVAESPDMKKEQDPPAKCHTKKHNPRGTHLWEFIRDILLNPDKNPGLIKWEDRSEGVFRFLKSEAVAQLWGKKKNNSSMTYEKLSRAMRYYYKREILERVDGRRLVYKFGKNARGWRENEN
# Procedure, shortened: as §1
# SPI1 = SPI1 (Homo sapiens, UniProt P17947 1-270); conditions: protein: recombinant; tags: N-terminal GST; dsDNA, one strand shown
# Procedure, shortened: as §1
# SPIB = SPIB (Homo sapiens, UniProt Q01892 1-262); conditions: protein: recombinant; tags: N-terminal GST; dsDNA, one strand shown
# SPIB, sequence (Q01892 whole entry): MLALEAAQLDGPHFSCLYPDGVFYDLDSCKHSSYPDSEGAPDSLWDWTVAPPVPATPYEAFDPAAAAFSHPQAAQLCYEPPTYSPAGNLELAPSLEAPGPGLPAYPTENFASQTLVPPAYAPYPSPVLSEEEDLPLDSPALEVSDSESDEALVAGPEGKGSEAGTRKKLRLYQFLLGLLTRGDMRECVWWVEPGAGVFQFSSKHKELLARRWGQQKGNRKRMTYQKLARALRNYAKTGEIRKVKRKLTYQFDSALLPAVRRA
# Procedure, shortened: as §1
# ELK3 = target: T6, ELK3 (Homo sapiens, UniProt P41970 1-407); conditions: protein: recombinant; tags: N-terminal GST; dsDNA, one strand shown
# T6 sequence: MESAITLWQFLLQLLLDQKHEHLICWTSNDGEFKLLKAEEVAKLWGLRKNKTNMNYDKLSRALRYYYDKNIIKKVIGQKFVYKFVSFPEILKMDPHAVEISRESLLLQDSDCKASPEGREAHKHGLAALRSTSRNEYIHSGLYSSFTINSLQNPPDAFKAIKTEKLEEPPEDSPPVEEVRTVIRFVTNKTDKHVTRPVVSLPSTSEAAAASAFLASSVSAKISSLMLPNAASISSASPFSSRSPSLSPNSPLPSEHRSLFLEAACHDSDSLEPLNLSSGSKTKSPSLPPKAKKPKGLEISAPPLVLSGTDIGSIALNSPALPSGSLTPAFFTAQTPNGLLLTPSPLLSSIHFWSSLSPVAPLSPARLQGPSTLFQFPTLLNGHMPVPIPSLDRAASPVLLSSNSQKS
# Procedure, shortened: as §1
# FEV = target: T7, FEV (Homo sapiens, UniProt Q99581 1-238); conditions: protein: recombinant; tags: N-terminal GST; dsDNA, one strand shown
# T7 sequence: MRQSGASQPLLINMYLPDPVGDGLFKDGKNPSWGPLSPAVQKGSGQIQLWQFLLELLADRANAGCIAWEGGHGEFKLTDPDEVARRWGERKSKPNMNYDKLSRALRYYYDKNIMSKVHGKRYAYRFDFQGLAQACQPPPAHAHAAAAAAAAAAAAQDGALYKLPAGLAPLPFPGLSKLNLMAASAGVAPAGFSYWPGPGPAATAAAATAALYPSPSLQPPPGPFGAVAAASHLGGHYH
# Procedure, shortened: as §1
# ETV5 = ETV5 (Homo sapiens, UniProt P41161 1-510); conditions: protein: recombinant; tags: N-terminal GST; dsDNA, one strand shown
# ETV5, sequence (P41161 whole entry): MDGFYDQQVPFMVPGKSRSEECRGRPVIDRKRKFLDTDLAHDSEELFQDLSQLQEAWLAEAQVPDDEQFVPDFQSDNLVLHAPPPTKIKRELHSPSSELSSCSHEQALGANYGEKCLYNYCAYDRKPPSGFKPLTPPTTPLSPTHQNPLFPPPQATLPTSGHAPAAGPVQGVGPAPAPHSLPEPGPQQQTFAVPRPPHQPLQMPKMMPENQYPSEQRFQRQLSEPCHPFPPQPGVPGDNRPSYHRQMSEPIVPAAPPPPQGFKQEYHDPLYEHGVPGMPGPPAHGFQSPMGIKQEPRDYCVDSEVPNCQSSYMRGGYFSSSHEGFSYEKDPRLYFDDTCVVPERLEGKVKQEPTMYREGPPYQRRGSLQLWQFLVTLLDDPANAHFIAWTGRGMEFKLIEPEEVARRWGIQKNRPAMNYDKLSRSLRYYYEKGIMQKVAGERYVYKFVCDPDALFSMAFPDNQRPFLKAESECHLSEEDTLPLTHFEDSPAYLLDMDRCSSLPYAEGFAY
# Procedure, shortened: as §1
# HSF1 = HSF1 (Homo sapiens, UniProt Q00613 1-529); conditions: protein: recombinant; tags: N-terminal GST; chain copies: 3; dsDNA, one strand shown
# HSF1, sequence (Q00613 whole entry): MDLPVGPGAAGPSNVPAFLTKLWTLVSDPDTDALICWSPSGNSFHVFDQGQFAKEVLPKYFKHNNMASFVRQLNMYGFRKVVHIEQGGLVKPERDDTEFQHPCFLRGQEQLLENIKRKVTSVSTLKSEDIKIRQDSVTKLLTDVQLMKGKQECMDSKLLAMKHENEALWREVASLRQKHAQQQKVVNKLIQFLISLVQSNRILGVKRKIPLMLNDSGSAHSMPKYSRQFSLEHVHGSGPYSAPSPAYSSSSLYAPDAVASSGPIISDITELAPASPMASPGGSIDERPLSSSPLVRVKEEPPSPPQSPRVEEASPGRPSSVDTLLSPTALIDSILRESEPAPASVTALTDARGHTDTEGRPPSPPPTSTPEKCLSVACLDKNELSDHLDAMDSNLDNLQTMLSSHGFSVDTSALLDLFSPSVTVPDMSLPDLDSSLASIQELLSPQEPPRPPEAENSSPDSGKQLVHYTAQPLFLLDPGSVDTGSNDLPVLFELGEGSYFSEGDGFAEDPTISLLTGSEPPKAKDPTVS
# Procedure, shortened: as §1
# SPIC = target: T8, SPIC (Homo sapiens, UniProt Q8N5J4 1-248); conditions: protein: recombinant; tags: N-terminal GST; dsDNA, one strand shown
# T8 sequence: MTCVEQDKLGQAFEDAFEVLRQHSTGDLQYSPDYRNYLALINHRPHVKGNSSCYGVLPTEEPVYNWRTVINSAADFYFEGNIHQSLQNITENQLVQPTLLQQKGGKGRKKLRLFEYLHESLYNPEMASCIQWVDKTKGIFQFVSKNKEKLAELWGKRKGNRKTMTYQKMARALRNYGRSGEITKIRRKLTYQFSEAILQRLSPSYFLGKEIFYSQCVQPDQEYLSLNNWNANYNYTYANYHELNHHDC
# Procedure, shortened: as §1
# ELF4 = ELF4 (Homo sapiens, UniProt Q99607 1-663); conditions: protein: recombinant; tags: N-terminal GST; dsDNA, one strand shown
# ELF4, sequence (Q99607 whole entry): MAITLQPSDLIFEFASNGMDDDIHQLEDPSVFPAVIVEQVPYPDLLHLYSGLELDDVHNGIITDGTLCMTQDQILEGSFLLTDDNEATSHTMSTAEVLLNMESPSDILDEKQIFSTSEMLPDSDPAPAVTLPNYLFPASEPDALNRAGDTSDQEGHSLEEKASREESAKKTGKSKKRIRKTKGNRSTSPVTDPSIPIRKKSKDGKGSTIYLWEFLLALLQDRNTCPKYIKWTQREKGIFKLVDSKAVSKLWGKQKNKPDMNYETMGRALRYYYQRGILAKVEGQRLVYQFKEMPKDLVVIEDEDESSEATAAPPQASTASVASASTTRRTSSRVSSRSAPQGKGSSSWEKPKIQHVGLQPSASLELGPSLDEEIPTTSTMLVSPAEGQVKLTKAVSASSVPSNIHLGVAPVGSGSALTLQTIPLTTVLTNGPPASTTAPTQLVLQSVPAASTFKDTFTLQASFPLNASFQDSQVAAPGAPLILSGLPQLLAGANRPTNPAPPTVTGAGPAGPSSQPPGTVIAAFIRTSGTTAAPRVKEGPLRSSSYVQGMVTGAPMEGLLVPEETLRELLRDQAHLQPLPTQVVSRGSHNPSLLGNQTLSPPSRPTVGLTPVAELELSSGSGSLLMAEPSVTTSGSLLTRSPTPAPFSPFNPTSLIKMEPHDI
# Procedure, shortened: as §1
# ELK4 = target: T9, ELK4 (Homo sapiens, UniProt P28324-2 1-405); conditions: protein: recombinant; tags: N-terminal GST; dsDNA, one strand shown
# T9 sequence: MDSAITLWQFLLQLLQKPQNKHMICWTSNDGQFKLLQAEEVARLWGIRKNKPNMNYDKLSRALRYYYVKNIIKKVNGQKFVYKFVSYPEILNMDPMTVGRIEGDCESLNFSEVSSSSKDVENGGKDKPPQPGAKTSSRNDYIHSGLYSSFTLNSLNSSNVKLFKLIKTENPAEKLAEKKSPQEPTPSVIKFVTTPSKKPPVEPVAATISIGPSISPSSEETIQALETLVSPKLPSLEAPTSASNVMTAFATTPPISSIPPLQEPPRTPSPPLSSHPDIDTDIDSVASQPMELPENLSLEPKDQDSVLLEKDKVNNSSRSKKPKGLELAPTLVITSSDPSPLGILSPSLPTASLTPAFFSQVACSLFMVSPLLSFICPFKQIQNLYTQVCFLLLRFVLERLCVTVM
# Procedure, shortened: as §1
# ETV2 = target: T10, ETV2 (Homo sapiens, UniProt O00321 1-342); conditions: protein: recombinant; tags: N-terminal GST; dsDNA, one strand shown
# T10 sequence: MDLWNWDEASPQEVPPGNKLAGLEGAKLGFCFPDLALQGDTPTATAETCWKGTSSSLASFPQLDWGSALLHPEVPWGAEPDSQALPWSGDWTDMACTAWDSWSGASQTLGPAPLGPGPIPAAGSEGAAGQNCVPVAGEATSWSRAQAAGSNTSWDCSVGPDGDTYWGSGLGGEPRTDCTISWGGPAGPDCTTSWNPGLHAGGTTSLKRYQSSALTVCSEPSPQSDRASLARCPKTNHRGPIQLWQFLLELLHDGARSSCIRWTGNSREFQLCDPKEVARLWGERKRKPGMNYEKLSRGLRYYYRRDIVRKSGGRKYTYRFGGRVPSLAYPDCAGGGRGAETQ
# Procedure, shortened: as §1
# ELF3 = target: T11, ELF3 (Homo sapiens, UniProt P78545 1-371); conditions: protein: recombinant; tags: N-terminal GST; dsDNA, one strand shown
# T11 sequence: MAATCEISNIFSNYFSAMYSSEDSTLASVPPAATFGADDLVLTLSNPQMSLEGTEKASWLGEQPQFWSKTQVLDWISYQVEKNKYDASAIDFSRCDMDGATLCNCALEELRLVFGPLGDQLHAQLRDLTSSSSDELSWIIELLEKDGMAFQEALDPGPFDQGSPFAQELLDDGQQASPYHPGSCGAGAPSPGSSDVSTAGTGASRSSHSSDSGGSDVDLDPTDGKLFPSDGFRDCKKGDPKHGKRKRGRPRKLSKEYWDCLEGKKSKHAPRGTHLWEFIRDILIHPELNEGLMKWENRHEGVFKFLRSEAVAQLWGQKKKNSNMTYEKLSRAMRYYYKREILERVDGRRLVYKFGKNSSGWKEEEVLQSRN
# Procedure, shortened: as §1
# CRX = CRX (Homo sapiens, UniProt O43186 1-299); conditions: protein: recombinant; tags: N-terminal GST; dsDNA, one strand shown
# CRX, sequence (O43186 whole entry): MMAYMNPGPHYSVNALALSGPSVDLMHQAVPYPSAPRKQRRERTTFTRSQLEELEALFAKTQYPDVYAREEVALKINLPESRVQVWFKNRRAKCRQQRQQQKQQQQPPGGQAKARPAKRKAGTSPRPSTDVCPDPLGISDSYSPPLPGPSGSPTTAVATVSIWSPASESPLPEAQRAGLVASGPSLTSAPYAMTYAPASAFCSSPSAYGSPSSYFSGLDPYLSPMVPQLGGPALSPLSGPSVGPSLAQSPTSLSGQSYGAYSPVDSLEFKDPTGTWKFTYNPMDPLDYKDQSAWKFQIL
# Procedure, shortened: as §1
# ETV1 = ETV1 (Homo sapiens, UniProt P50549 1-477); conditions: protein: recombinant; tags: N-terminal GST; dsDNA, one strand shown
# ETV1, sequence (P50549 whole entry): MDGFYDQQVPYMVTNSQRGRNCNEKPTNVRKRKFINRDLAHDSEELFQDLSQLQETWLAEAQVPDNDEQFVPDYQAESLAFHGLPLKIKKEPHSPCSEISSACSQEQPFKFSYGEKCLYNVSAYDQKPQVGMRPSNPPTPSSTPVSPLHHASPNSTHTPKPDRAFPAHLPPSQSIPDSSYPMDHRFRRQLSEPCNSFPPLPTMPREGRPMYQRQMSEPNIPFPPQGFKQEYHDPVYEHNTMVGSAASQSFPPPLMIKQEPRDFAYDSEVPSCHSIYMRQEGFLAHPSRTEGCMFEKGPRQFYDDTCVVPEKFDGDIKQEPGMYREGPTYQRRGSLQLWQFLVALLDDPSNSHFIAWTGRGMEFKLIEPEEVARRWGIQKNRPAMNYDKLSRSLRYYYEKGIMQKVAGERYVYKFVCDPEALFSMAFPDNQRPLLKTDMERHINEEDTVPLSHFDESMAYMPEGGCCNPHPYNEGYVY
# Procedure, shortened: as §1
sequence,measurement,setting,value
GCTCCT,binding signal,FLI1,"1.54 fold enrichment (6-mer frequency, TF over GST control)"
same,binding signal,ELK1,"1.39 fold enrichment (6-mer frequency, TF over GST control)"
same,binding signal,GABPA,"1.52 fold enrichment (6-mer frequency, TF over GST control)"
same,binding signal,ERG,"1.32 fold enrichment (6-mer frequency, TF over GST control)"
same,binding signal,ELF1,"1.45 fold enrichment (6-mer frequency, TF over GST control)"
same,binding signal,EHF,"1.41 fold enrichment (6-mer frequency, TF over GST control)"
same,binding signal,SPI1,"1.4 fold enrichment (6-mer frequency, TF over GST control)"
same,binding signal,SPIB,"1.46 fold enrichment (6-mer frequency, TF over GST control)"
same,binding signal,ELK3,"1.33 fold enrichment (6-mer frequency, TF over GST control)"
same,binding signal,FEV,"1.46 fold enrichment (6-mer frequency, TF over GST control)"
same,binding signal,ETV5,"1.4 fold enrichment (6-mer frequency, TF over GST control)"
same,binding signal,HSF1,"1.29 fold enrichment (6-mer frequency, TF over GST control)"
same,binding signal,SPIC,"1.44 fold enrichment (6-mer frequency, TF over GST control)"
same,binding signal,ELF4,"1.51 fold enrichment (6-mer frequency, TF over GST control)"
same,binding signal,ELK4,"1.33 fold enrichment (6-mer frequency, TF over GST control)"
same,binding signal,ETV2,"1.57 fold enrichment (6-mer frequency, TF over GST control)"
same,binding signal,ELF3,"1.57 fold enrichment (6-mer frequency, TF over GST control)"
same,binding signal,CRX,"1.34 fold enrichment (6-mer frequency, TF over GST control)"
same,binding signal,ETV1,"1.46 fold enrichment (6-mer frequency, TF over GST control)"
